Data: PubChem BioAssay (NCATS)
Unmarked numbers belong to inactive results. The source made the active and inactive calls. The call rests on the fitted dose curve; in most records, active means well fitted activation curve with a large enough effect; inconclusive means small, poorly fitted or top-dose-only effect; inactive means flat fitted curve, though single readings scatter.

Assay: Confirmation and Secondary Assay for Modulators of Hemoglobin Beta Chain Splicing at IVS2 705 locus (AID 930); further: % of control where 0% means no effect
Details: HeLa EGFP-705 splicing reporter, GFP fluorescence, 48 h; series mostly up to 46.1 µM; activation: at the top concentration
Summary of the method: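 HeLa cells stably carrying EGFP interrupted by mutant beta-globin intron 2 (IVS2-705) treated 2 days at 37C with compound; 500 nM antisense PNA as control. Correct splicing read as total peak GFP intensity per well by laser-scanning cytometry.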

Row | Compound | activation [%] | outcome
1 | O=C(O)CCNC(=O)c1ccccc1 | 0.441 | 
2 | CN(C)CCOC(c1ccc(Cl)cc1)c1ccccn1 (configuration not stated) | -0.0244 | 
3 | CCOC(=O)c1ccc(N)cc1 | 2.61 | 
4 | Cc1cc(C)cc(OCC2CNC(=O)O2)c1 (configuration not stated) | -0.668 | 
5 | CN(C)CCOC(=O)C(c1ccccc1)C1(O)CCCC1 (configuration not stated) | 1.52 | 
6 | O=C(O)P(=O)(O)O | 1.87 | 
7 | C[N+]12CCC(CC1)C(OC(=O)C(O)(c1ccccc1)c1ccccc1)C2 (configuration not stated) | 0.101 | 
8 | CCCCCN=C(N)N/N=C/c1c[nH]c2ccc(OC)cc12 |  | inactive
9 | O=C1C(CCS(=O)c2ccccc2)C(=O)N(c2ccccc2)N1c1ccccc1 (configuration not stated) | 0.214 | 
10 | CCN(CC)CCNC(=O)c1cc(Br)c(N)cc1OC | -1.03 | 
11 | Cc1ccccc1OCC(O)CO (configuration not stated) | -1.08 | 
12 | CCN(CC)CCOC(=O)C(Cc1cccc2ccccc12)CC1CCCO1 (configuration not stated) | -0.868 | 
13 | CCN(CC)CCNc1ccc(CO)c2sc3ccccc3c(=O)c12 | 2.1 | 
14 | CCN(CC)CCOc1ccc2c(c1)C(=O)c1cc(OCCN(CC)CC)ccc1-2 | 0.727 | 
15 | CC(=O)Nc1ccc(S(=O)(=O)Nc2ccc([N+](=O)[O-])cc2)cc1 | 0.527 | 
16 | Cc1cc(-c2ccccc2)nnc1NCCN1CCOCC1 | 0.82 | 

Row | Compound | activation [%] | outcome
17 | COc1cc(NS(=O)(=O)c2ccc(N)cc2)ncn1 | -0.181 | 
18 | CCN1CCCC(OC(=O)C(c2ccccc2)c2ccccc2)C1 (configuration not stated) | 1.02 | 
19 | O=C(O)CCC(=O)Nc1ccc(S(=O)(=O)Nc2nccs2)cc1 | 1.5 | 
20 | CCC(Cc1c(I)cc(I)c(N)c1I)C(=O)O (configuration not stated) | -0.654 | 
21 | CC(C)NCC(O)c1ccc2ccccc2c1 (configuration not stated) | 0.392 | 
22 | COc1ccc(-c2cc(C(F)F)nn2-c2ccc(S(N)(=O)=O)cc2)cc1F | 0.932 | 
23 | CCOC(=O)[C@H](CCc1ccccc1)N[C@@H](C)C(=O)N1[C@H](C(=O)O)C[C@H]2CCCC[C@@H]21 | 1.38 | 
24 | O=C1C(O)=C(O)C(=O)C(O)=C1O | 0.88 | 
25 | COc1cc(N)c(Cl)cc1C(=O)NC1CCN(Cc2ccccc2)CC1 | -0.532 | 
26 | CC(C(=O)O)c1cccc(Oc2ccccc2)c1 (configuration not stated) | 3.05 | 
27 | COC(=O)C(c1ccccc1Cl)N1CCc2sccc2C1 (configuration not stated) | 1.17 | 
28 | O=C(CCCN1CC=C(n2c(=O)[nH]c3ccccc32)CC1)c1ccc(F)cc1 | 2.92 | 
29 | Oc1c(Cl)cc(Cl)c(Cl)c1Cc1c(O)c(Cl)cc(Cl)c1Cl | 0.756 | 
30 | c1ccc(CC2=NCCN2)cc1 | 4.15 | 
31 | COc1ccc(CN(CCN(C)C)c2ncccn2)cc1 | 0.772 | 
32 | COc1cc(C(=O)NCc2ccc(OCCN(C)C)cc2)cc(OC)c1OC | 0.332 | 
